Data: the supplement of paper PMC13380429

system: Vero E6 infected with SARS-CoV-2; test: morphology score (similarity to uninfected cells); higher = more like uninfected cells; conditions: 24 h

Structure (SMILES)	morphology score
CC[C@H](C)[C@H](NC(=O)[C@H](Cc1ccc(O)cc1)NC(=O)[C@@H](NC(=O)[C@H](CCCNC(=N)N)NC(=O)[C@@H](N)CC(=O)O)C(C)C)C(=O)N[C@@H](Cc1c[nH]cn1)C(=O)N1CCC[C@H]1C(=O)O (10 µM)	0.109
C(#Cc1nc2ncccc2nc1OCCN1CCCC1)c1ccccc1 (0.833333 µM)	0.0988
O=c1cc(-c2ccc(O)cc2)oc2cc(O)cc(O)c12 [apigenin] (10 µM)	0.129
CC(C)c1cccc2c1OC(C(C)C)C(=S)N2CC(=O)O (stereo not drawn) (10 µM)	0.0177
O=C(N[C@H]1CN2CCC1CC2)c1ccc2c(c1)OCCO2 (10 µM)	-0.0253
C=CCNc1ncnc2ccc(Br)cc12 (10 µM)	0.19
CCCN(CCC)C1Cc2cc(OC)c(OC)cc2C1 (10 µM)	0.231
C=Cc1cc(O)cc2nc(-c3ccc(O)c(F)c3)oc12 [prinaberel] (10 µM)	0.143
C[N+]1([O-])[C@@H]2CC[C@H]1C[C@@H](OC(=O)C(CO)c1ccccc1)C2 (stereo partly drawn) [atropine-oxide] (10 µM)	0.0224
CC(=O)N[C@H]1[C@H]([C@H](O)[C@H](O)CO)OC(C(=O)O)=C[C@@H]1NC(=N)N [zanamivir] (10 µM)	0.113
CCCCCCCCCCCCCCC[C@@H](O)[C@@H](N)CO [safingol] (10 µM)	-0.197
C/C1=C/C[C@@H](/C(C)=C/c2csc(C)n2)OC(=O)C[C@H](O)C(C)(C)C(=O)[C@H](C)[C@@H](O)[C@@H](C)CCC1 [epothilone-D] (0.833333 µM)	-0.105
O=C(O)c1cc(/N=N/c2ccc(O)c(C(=O)O)c2)ccc1O [olsalazine] (10 µM)	0.062
CCCC(C)(COC(N)=O)COC(=O)NC(C)C (stereo not drawn) (10 µM)	-0.33
CC(=O)OCC(=O)[C@@]1(O)CC[C@H]2[C@@H]3CCC4=CC(=O)CC[C@]4(C)[C@@]3(F)[C@@H](O)C[C@@]21C (10 µM)	0.0369
CC(=O)[C@H]1CC[C@H]2[C@@H]3CC[C@H]4C[C@H](O)CC[C@]4(C)[C@H]3C(=O)C[C@]12C [alfaxalone] (10 µM)	-0.0143
CCCCC1C(=O)N(c2ccccc2)N(c2ccccc2)C1=O [phenylbutazone] (10 µM)	0.209

Structure (SMILES)	morphology score
COc1cc(N2CCN(C(C)=O)CC2)ccc1Nc1ncc(Cl)c(Nc2ccc(N3CCN(C(C)=O)CC3)cc2OC)n1 (10 µM)	0.0828
O=C(Nc1cccc(C(F)(F)F)c1)Nc1ccc(Br)cc1-c1nnn[nH]1 (10 µM)	-0.0612
O=C(Nc1cccc2cccnc12)c1ccc(N2C(=O)[C@@H]3[C@H](C2=O)[C@@H]2C=C[C@H]3C2)cc1 [endo-IWR-1] (10 µM)	-0.0752
CC(=O)Nc1nc2c(Oc3cc(-c4ccc(C(F)(F)F)cc4)ncn3)cccc2s1 (10 µM)	0.163
c1ccc(-c2ccc(CNc3nc(-c4ccccn4)nnc3-c3ccccc3)cc2)cc1 (10 µM)	-0.0584
C[C@@H](NC(=O)CCc1nc2ccccc2c(=O)[nH]1)c1ccccc1 (10 µM)	0.239
CC(C)(O)c1ccccc1CC[C@@H](SCC1(CC(=O)O)CC1)c1cccc(/C=C/c2ccc3ccc(Cl)cc3n2)c1 [montelukast] (10 µM)	0.169
CCn1cc(C(=O)O)c(=O)c2ccc(C)nc21 [nalidixic-acid] (10 µM)	-0.0613
Cc1ccc(NC2=NCCN2)c(Cl)c1 [tolonidine] (10 µM)	-0.0217
CCC(=O)OCN1C(=O)C=CC1=O (10 µM)	0.14
NC(=O)c1ncn([C@@H]2O[C@H](CO)[C@@H](O)[C@H]2O)c1O [mizoribine] (10 µM)	0.0626
Cc1cccc2c1CC[C@H](CN1CCC(c3c(Cl)cccc3Cl)CC1)C[C@@H]2O (0.833333 µM)	0.134
Cn1nccc1Nc1nccc(-c2ccn([C@H](CO)c3ccc(Cl)c(F)c3)c(=O)c2)n1 (0.833333 µM)	0.0519
CCOc1c2c(c(OCC)c3ccccc13)C(=O)N(c1ccc(CC(=O)NS(=O)(=O)c3ccccc3)cc1)C2 (10 µM)	0.117
COC(=O)C1=C(C)NC(C)=C(C(=O)OC/C=C/c2ccccc2)C1c1cccc([N+](=O)[O-])c1 (stereo not drawn) [pranidipine] (10 µM)	-0.0636
Fc1ccc(C(OCCN2CCN(CCCc3ccccc3)CC2)c2ccc(F)cc2)cc1 [vanoxerine] (0.833333 µM)	0.275
